G9a inh – inhibitors of human histone lysine methyltransferase G9a; Q96KQ7; G9a H3K9 monomethylation, AlphaScreen, 2 h; Potency, µM (series often up to 102 µM), usual class: inhibitors; hit rate 8.8% among 350,000; AID 504332; also: nearly all actives have a fitted effect of over 75% in size
Target sequence (Q96KQ7 913-1193 limits assumed): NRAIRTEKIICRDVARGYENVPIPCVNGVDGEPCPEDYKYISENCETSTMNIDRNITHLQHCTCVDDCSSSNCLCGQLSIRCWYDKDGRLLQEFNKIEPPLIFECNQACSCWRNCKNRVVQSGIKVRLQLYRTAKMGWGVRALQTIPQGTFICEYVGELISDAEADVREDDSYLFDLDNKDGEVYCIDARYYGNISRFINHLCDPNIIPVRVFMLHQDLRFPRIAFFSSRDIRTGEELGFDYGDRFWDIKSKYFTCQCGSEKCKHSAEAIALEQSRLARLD
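Quantitative HTS format: methyltransferase activity on a biotin-tagged H3K9 peptide is measured by AlphaScreen, using a rabbit anti-monomethyl-H3K9 antibody with streptavidin donor and anti-IgG acceptor beads. Final levels are 20 nM enzyme, 500 nM peptide, 20 uM SAM; 2 h RT.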
HP1b chromo inh – inhibitors of HP1-beta chromodomain binding to methylated histone tails; AlphaScreen HP1-beta / biotin-H3K9me3 peptide binding; hit rate 0.56% among 390,000; Potency, µM (series often up to 114 µM), usual class: inhibitors; P83916; AID 540317; also: nearly all actives have a fitted effect of over 70% in size
Target sequence (P83916 whole entry, looked up): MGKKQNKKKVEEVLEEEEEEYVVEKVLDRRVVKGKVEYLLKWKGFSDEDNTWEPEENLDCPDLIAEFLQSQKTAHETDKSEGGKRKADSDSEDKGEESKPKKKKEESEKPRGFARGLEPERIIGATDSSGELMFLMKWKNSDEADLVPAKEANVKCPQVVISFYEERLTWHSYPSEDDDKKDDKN
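AlphaScreen: HP1-beta (50 nM) preformed 30 min with biotin-H3(1-18)K9me3 peptide (50 nM) in PBS pH 7.4, 0.01% Tween-20. Compound added for 30 min at RT, then streptavidin donor/nickel chelate acceptor beads (10 ug/mL) for 30 min.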
PLK1 PBD inh – inhibitors of human PLK1 polo-box domain binding | Plk1 PBD binding of FITC phosphopeptide, fluorescence polarization | P53350 | Potency, µM, actives largely listed as inhibitors | hit rate 2.8% among 360,000; also: series mostly up to about 57 µM; nearly all actives have a fitted effect of over 65% in size
JMJD2A Tudor inh – JMJD2A Tudor domain (human) inhibition | Potency, µM (series often up to 114 µM), most hits filed as inhibitors | O75164 | AlphaScreen JMJD2A-Tudor / H3K4me3 peptide binding | hit rate 4.4% among 390,000; also: nearly all actives have a fitted effect of over 50% in size
BAZ2B inh – BAZ2B (human) inhibition; Q9UIF8; AlphaScreen BAZ2B-H3K14Ac peptide displacement; Potency, µM (top dose mostly 114 µM), hits mostly inhibitors; hit rate 4.4% among 360,000; AID 504333; also: nearly all actives have a fitted effect of over 60% in size
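AlphaScreen displacement: compounds (up to 110uM) incubated 30 min at room temperature with a preformed 50 nM BAZ2B/50 nM biotinylated H3K14Ac peptide complex in PBS pH 7.4 with Tween-20. Donor and acceptor beads at 10 ug/mL final added, 20 min light-protected before reading.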
Sfp PPTase inh – Sfp phosphopantetheinyl transferase inhibition; Q9F4F7; Biochemical Sfp PPTase activity, qHTS; Potency, µM, usual class: inhibitors; hit rate 3.5% among 310,000;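 also: the enzyme is Sfp with the accession as filed and its product quenches rhodamine fluorescence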
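Sfp 15 nM + cpd, 15 min RT; start w/ rhodamine-CoA 5 uM, BHQ-2-YbbR 12.5 uM (final); 50 mM Hepes pH 7.6, 10 mM MgCl2, 0.01% NP-40, 0.01% BSA; read 525/598 nm at 0 and 30 min.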
Hits are given with their value; [ ] = dose if it differs, or a comment. Only some compounds are listed: those with a hit (about 12% of all), similar ones and a draw of the others. Calls follow the shape of the dose curve; as a rule, active = well fitted curve in the direction sought with a large enough effect; inconclusive = small, poorly fitted or top-dose-only effect, or another doubt; inactive = no such curve, though single readings can be large; an effect the other way counts as inactive or inconclusive.

What do the screens show for `O=C(/C=C/c1ccco1)Nc1sc2c(c1C(=O)O)CCC2`?
G9a inh: inconclusive; HP1b chromo inh: inactive; PLK1 PBD inh: inactive; JMJD2A Tudor inh: inconclusive; BAZ2B inh: inconclusive; Sfp PPTase inh: 50.1µM

What do the screens show for `COCCNC(=O)C1CCC(CNS(=O)(=O)c2ccc3c(c2)CC(C)N3C(C)=O)CC1` (stereo not drawn)?
G9a inh: inactive; HP1b chromo inh: inactive; JMJD2A Tudor inh: inactive; BAZ2B inh: inactive

What do the screens show for `COc1cc2c(cc1OC)CN(C(C)C(=O)N1CCc3ccccc31)CC2` (stereo not drawn)?
G9a inh: inconclusive; HP1b chromo inh: inactive; PLK1 PBD inh: inactive; JMJD2A Tudor inh: inactive; BAZ2B inh: 56.2µM; Sfp PPTase inh: inconclusive

How did Cc1cc(C)c(Nc2n[nH]c(=S)s2)cc1C do in these assays?
PLK1 PBD inh: 27µM

Results for Cc1ccccc1NC1=NCC(c2ccc([N+](=O)[O-])cc2)S1 (stereo not drawn) ?
G9a inh: inactive; HP1b chromo inh: inactive; PLK1 PBD inh: inactive; JMJD2A Tudor inh: inconclusive; BAZ2B inh: inactive; Sfp PPTase inh: inactive

Results for CS(=O)(=O)N1CCN(c2nc(-c3ccccc3)cs2)CC1 ?
G9a inh: inactive; HP1b chromo inh: inactive; PLK1 PBD inh: inactive; JMJD2A Tudor inh: inactive; BAZ2B inh: inconclusive; Sfp PPTase inh: inactive

What do the screens show for `CC1(c2ccccc2)CC(c2ccccc2)=Nc2ccccc2N1` (stereo not drawn)?
HP1b chromo inh: inactive; PLK1 PBD inh: inactive; JMJD2A Tudor inh: inactive; BAZ2B inh: inconclusive; Sfp PPTase inh: inactive

How did Clc1cccc(Cl)c1OCCCCN1CCCCC1 do in these assays?
G9a inh: 22µM; HP1b chromo inh: inconclusive; PLK1 PBD inh: inactive; JMJD2A Tudor inh: 20µM; BAZ2B inh: 79µM; Sfp PPTase inh: inactive

Results for Cc1ccc(NNC(=O)c2cc(C(C)(C)C)nn2Cc2ccccc2)cc1 ?
G9a inh: 3.5µM; HP1b chromo inh: inconclusive; PLK1 PBD inh: inactive; JMJD2A Tudor inh: 71µM; BAZ2B inh: inactive; Sfp PPTase inh: inactive

Results for Cn1c(=O)cc(SCC(=O)NCCCN2CCOCC2)c2ccccc21 ?
G9a inh: inactive; HP1b chromo inh: inactive; PLK1 PBD inh: inactive; JMJD2A Tudor inh: inactive; BAZ2B inh: inactive; Sfp PPTase inh: inactive

How did Cc1ccc(S(=O)(=O)N2C[C@H]3C(=O)C[C@@H](c4ccccc4F)N(S(=O)(=O)c4ccc(C)cc4)[C@H]3C[C@H]2c2ccccc2F)cc1 do in these assays?
PLK1 PBD inh: inactive

How did CC1(C)C(=O)Nc2ccccc2N1C(=O)CSc1nnc2c(Cl)cc(Cl)cn12 do in these assays?
G9a inh: inactive; HP1b chromo inh: inactive; PLK1 PBD inh: inactive; JMJD2A Tudor inh: inactive; BAZ2B inh: inactive; Sfp PPTase inh: inactive

What do the screens show for `Cc1ccc(NC(=O)c2cc(C(C)(C)C)nn2Cc2ccccc2)cc1`?
HP1b chromo inh: inactive; PLK1 PBD inh: inactive; JMJD2A Tudor inh: inactive; BAZ2B inh: inactive; Sfp PPTase inh: inactive

How did Cc1ccc(NC(=O)CCS(=O)(=O)c2ccc(Br)cc2)nc1 do in these assays?
G9a inh: inactive; HP1b chromo inh: inactive; PLK1 PBD inh: 11.9µM; JMJD2A Tudor inh: 20µM; BAZ2B inh: inactive; Sfp PPTase inh: inactive

Results for COc1ccc(Cl)cc1C(Nc1cccnc1)c1ccc2cccnc2c1O (stereo not drawn) ?
G9a inh: 3.98µM; HP1b chromo inh: inconclusive; PLK1 PBD inh: 4.23µM; JMJD2A Tudor inh: 35.5µM; BAZ2B inh: 35.5µM; Sfp PPTase inh: inactive

What do the screens show for `Cc1cc(C)c(NC(=O)CCCSc2nnc(N)s2)c(C)c1`?
G9a inh: 50µM; HP1b chromo inh: inactive; PLK1 PBD inh: inactive; JMJD2A Tudor inh: inactive; BAZ2B inh: inactive; Sfp PPTase inh: inactive

How did CCOc1ccc(-n2c(SCc3ccc(C(=O)OC)o3)nc3c([nH]c4ccccc43)c2=O)cc1 do in these assays?
G9a inh: inactive; HP1b chromo inh: inactive; JMJD2A Tudor inh: inactive; BAZ2B inh: inactive

Results for CCOC(=O)C1CCN(Cc2ccc(C(=O)OC)cc2)CC1 ?
G9a inh: inconclusive; HP1b chromo inh: inactive; PLK1 PBD inh: inactive; JMJD2A Tudor inh: 5.62µM; BAZ2B inh: 50.1µM; Sfp PPTase inh: inactive

Results for CCOc1ccc(NC(=O)COC(=O)c2ccc3ncsc3c2)cc1OCC ?
G9a inh: 44.7µM; HP1b chromo inh: inactive; PLK1 PBD inh: inactive; JMJD2A Tudor inh: inactive; BAZ2B inh: inconclusive

How did COc1cccc(-c2nnc3sc(-c4ccccc4)nn23)c1 do in these assays?
G9a inh: inactive; HP1b chromo inh: inactive; PLK1 PBD inh: inactive; JMJD2A Tudor inh: inactive; BAZ2B inh: inactive; Sfp PPTase inh: inactive

How did Cc1ccc2c(=O)c(C(=O)c3ccc(F)cc3)cn(CC(=O)NCc3ccco3)c2n1 do in these assays?
G9a inh: 50µM; HP1b chromo inh: inactive; PLK1 PBD inh: inactive; JMJD2A Tudor inh: inconclusive; BAZ2B inh: 50µM; Sfp PPTase inh: inactive

How did O=c1c2ccccc2nc(N/N=C/c2ccc(O)cc2)n1O do in these assays?
G9a inh: inconclusive; HP1b chromo inh: inactive; PLK1 PBD inh: inconclusive; JMJD2A Tudor inh: inactive; BAZ2B inh: inactive; Sfp PPTase inh: 35µM

How did Cc1nn(-c2ccccc2)c(C)c1/C=N/n1c(-c2ccncc2)n[nH]c1=S do in these assays?
G9a inh: 2.2µM; HP1b chromo inh: inactive; PLK1 PBD inh: inactive; JMJD2A Tudor inh: inconclusive; BAZ2B inh: inconclusive; Sfp PPTase inh: inactive

How did COc1ccc(F)cc1S(=O)(=O)N1CCc2ccccc2C1 do in these assays?
PLK1 PBD inh: inactive

What do the screens show for `CC(C)Oc1ccc(S(=O)(=O)N2CCOCC2)cc1NC(=O)C(C)Oc1ccc(F)cc1` (stereo not drawn)?
G9a inh: inactive; HP1b chromo inh: inactive; PLK1 PBD inh: inactive; JMJD2A Tudor inh: inactive; BAZ2B inh: inactive

How did C=CCC1C=C(Cc2ccccc2)CC(CC=C)N1 (stereo not drawn) do in these assays?
G9a inh: inactive; HP1b chromo inh: inactive; PLK1 PBD inh: inactive; JMJD2A Tudor inh: inactive; BAZ2B inh: inactive; Sfp PPTase inh: inactive

What do the screens show for `C=CCOc1ccc(CNc2nccs2)cc1OCC`?
G9a inh: inactive; HP1b chromo inh: inactive; PLK1 PBD inh: inactive; JMJD2A Tudor inh: inactive; BAZ2B inh: inactive; Sfp PPTase inh: inactive

How did COC(=O)N1C2CCCCC2=NN(c2ccccc2)N1C(=O)OC (stereo not drawn) do in these assays?
PLK1 PBD inh: inactive

Results for COCCN1C(=O)/C(=C/c2ccc(N3CCCC3)cc2C)SC1=S ?
G9a inh: inactive[0.501 µM]; HP1b chromo inh: inactive; PLK1 PBD inh: inactive; JMJD2A Tudor inh: inconclusive; BAZ2B inh: 8.9µM; Sfp PPTase inh: inactive

Compound activity (PubChem)
